T cruzi growth-1 = T. cruzi intracellular proliferation inhibitors, primary screen, cell-based, beta-gal Tulahuen parasites, NIH3T3 host, luminescence; inhibition, % at 8.34 µM; T. cruzi beta-gal in NIH3T3, GalScreen luminescence, 90 h; 5.9% of 77,000 active; AID 624255, 2012;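 active means mean inhibition above about 93%, with at least 55% of replicates each passing it, limit read from the data, passing the limit was not always enough; inconclusive means only one of those two conditions holds; inactive means neither condition holds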
Pf Dd2 inh = P. falciparum Dd2 growth inhibitors, primary screen, SYBR Green fluorescence, single dose replicates; activity change, % at 10 µM; 72 h; active compounds read low; 2.3% of 94,000 active; in the data active means activity change below about -80%; inconclusive means no clear call, values can overlap the other calls
C diff HTS = C. difficile growth inhibitors, primary screen, HTS; Clostridium difficile clinical isolate growth, OD600, 24 h; active compounds read low; growth activity, negative = inhibition, % at 16 µg/mL (by protocol); 0.25% of 86,000 active;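 active means mean growth activity at or below -80% and every replicate also at or below -80%; inconclusive means mean at or below -80% but some replicate above -80%; inactive means mean growth activity above -80%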;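 further: 0% = DMSO wells and -100% = levofloxacin 16 µg/mL wells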
T cruzi growth-2 = T. cruzi intracellular proliferation inhibitors, confirmation, cell-based, NIH3T3 host, beta-gal parasite, luminescence, cherry-pick; shares compounds with T cruzi growth-1; T. cruzi beta-gal in NIH3T3, GalScreen luminescence, 90 h; inhibition, % at 8.35 µM; 72% of 5,600 active; AID 651739, 2012;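 active means mean replicate inhibition above about 95% and at least 55% of replicates individually reaching it, limit read from the data; inconclusive means only one of the two criteria is met; inactive means neither criterion is met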
T cruzi growth-3 = inhibitors of intracellular T. cruzi replication, confirmation, NIH3T3 host cells, beta-gal parasites, cherry-pick, set 2; shares compounds with T cruzi growth-1; T. cruzi beta-gal in NIH3T3, GalScreen luminescence, 90 h; inhibition, % at 2.09 µM; 21% of 5,600 active; AID 651740, 2012;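 active means mean inhibition above about 95%, with at least 55% of replicates also reaching it, limit read from the data; inconclusive means meets just one of the two conditions; inactive means meets neither condition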;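 further: plate controls were neutral control median for no effect and positive control median for full effect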
NIH3T3 tox = cytotoxicity in mouse NIH/3T3 fibroblasts, confirmation, cytotoxicity control for T. cruzi proliferation inhibitor project, cell-based, cherry-pick, single point. cytotoxicity (signal decrease), % at 8.35 µM. AID 651742, 2012. 14% of 5,600 active. NIH/3T3 viability, CellTiter-Glo ATP luminescence, 90 h. shares compounds with T cruzi growth-1;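 active means mean signal decrease across replicates above about 35% based on untreated-well scatter, with enough replicates individually passing, limit read from the data; inconclusive means no rule stated though some were filed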;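 further: 0% = median of neutral control wells and 100% = median of positive control wells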
3T3 cytotox 2 = NIH/3T3 fibroblast cytotoxicity, confirmation, cytotoxicity control, cell-based, cherry-pick, single point, set 2. inhibition, % at 24.9 µM. shares compounds with T cruzi growth-1. AID 651744, 2012. 56% of 5,600 active. NIH/3T3 viability, CellTiter-Glo ATP luminescence, 90 h;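 active means mean loss of cell viability signal at or above a set limit, and enough replicates individually reaching it; inconclusive means meets only the mean limit or only the replicate share; inactive means meets neither condition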;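 further: 0% = median of neutral control wells and 100% = median of positive control wells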
Active calls of the source: *; u = inconclusive; x = no result shown. Hits are enriched below; roughly 6.8% of the tested compounds scored in any of these assays.

SMILES | T cruzi growth-1 | Pf Dd2 inh | C diff HTS | T cruzi growth-2 | T cruzi growth-3 | NIH3T3 tox | 3T3 cytotox 2
CN1C(=O)c2cc(NC(=O)c3cccc(Cl)c3)ccc2OC[C@H]2O[C@@H](CC(=O)NC3CCCCC3)CC[C@@H]21 | x | 8 | 2 | x | x | x | x
C[C@H](CO)N1C[C@H](C)[C@H](CN(C)C(=O)Nc2ccc(C(F)(F)F)cc2)OCCCC[C@H](C)Oc2ccc(NC(=O)Nc3ccc(F)cc3)cc2C1=O | u | 59 | 6 | x | x | x | x
CC(C)NC(=O)N(C)C[C@H]1Oc2ccc(NS(C)(=O)=O)cc2CC(=O)N([C@H](C)CO)C[C@H]1C | x | 4 | -1 | x | x | x | x
COCC(=O)Nc1ccc2c(c1)OC[C@@H](C)N(Cc1ccccc1F)C[C@@H](C)[C@@H](OC)CN(C)C2=O | 19 | 1 | 3 | x | x | x | x
C[C@@H]1CN([C@@H](C)CO)C(=O)c2cc(NC(=O)Nc3ccc4c(c3)OCO4)ccc2O[C@H]1CN(C)Cc1ccc(C(=O)Nc2ccccc2N)cc1 | x | -73 | -1 | x | x | x | x
CC(C)NC(=O)N1[C@H](C#N)[C@@H](c2ccc(C#CC3CCCC3)cc2)[C@H]1CO | 102* | -9 | -17 | 102* | 97* | 6 | 37*
O=C(CN1CCOCC1)N1CCCCN2[C@@H](CO)[C@H](c3ccc(C#Cc4ccccc4)cc3)[C@@H]2C1 | 85 | 12 | -8 | x | x | x | x
CN1c2ccc(C3=CCCCC3)cc2[C@@H]2[C@@H](CCN2S(=O)(=O)c2ccc(F)cc2)[C@H]1CO | 71 | -14 | 1 | x | x | x | x
O=C(C[C@H]1C[C@H]2c3cc(NC(=O)NC4CCCC4)ccc3O[C@H]2[C@@H](CO)O1)NCc1cc(F)ccc1F | 37 | 12 | 2 | x | x | x | x
COc1ccc(CNC(=O)C[C@H]2C[C@H]3c4cc(NC(=O)CN(C)C)ccc4O[C@H]3[C@@H](CO)O2)cc1 | 13 | 9 | 0 | x | x | x | x
Cc1noc(C)c1S(=O)(=O)Nc1ccc2c(c1)C(=O)N([C@@H](C)CO)C[C@H](C)[C@@H](CN(C)S(=O)(=O)c1ccccc1)O2 | -163 | -70 | x | x | x | x | x
Cc1cccc(-c2ccc([C@H]3[C@H](CO)N4CCCCN(C(=O)NC(C)C)C[C@@H]34)cc2)c1 | 106* | 21 | -14 | 107* | 64 | 3 | 96*
O=C(Nc1cc(F)ccc1F)N1CCCCN2[C@H](CO)[C@H](c3ccc(C4=CCCCC4)cc3)[C@@H]2C1 | 82 | 24 | -9 | x | x | x | x
C/C=C/c1ccc(C2[C@@H]3CN(S(=O)(=O)c4ccccc4)C[C@H]2N3)cc1 (stereo partly specified) | x | -40 | 1 | x | x | x | x
COc1ccc2c3c(n(C)c2c1)[C@H](CO)N(Cc1cc(F)ccc1F)CC31CCN(C(=O)C2CC2)CC1 | x | u | -6 | x | x | x | x
C[C@@H]1CN([C@@H](C)CO)C(=O)Cc2cc(NS(=O)(=O)c3cccs3)ccc2O[C@H]1CN(C)Cc1ccccc1 | 55 | -56 | -1 | x | x | x | x
COc1ccc(S(=O)(=O)N(C)C[C@@H]2OCCCC[C@@H](C)Oc3ccc(NC(=O)Nc4ccccc4)cc3C(=O)N([C@H](C)CO)C[C@H]2C)cc1 | 104* | -79 | -4 | 104* | 62 | -17 | 17
CCCN(C)C[C@@H]1OCCCC[C@@H](C)Oc2ccc(NS(=O)(=O)c3ccc(F)cc3)cc2C(=O)N([C@@H](C)CO)C[C@@H]1C | 86 | -39 | 10 | x | x | x | x
C[C@@H]1CN([C@H](C)CO)C(=O)c2cc(NS(=O)(=O)c3ccc(Cl)cc3)ccc2O[C@@H](C)CCCCO[C@@H]1CN(C)C(=O)CCC(F)(F)F | 99* | -36 | -10 | 82 | 52 | 16 | 71*
C[C@@H]1CCCCO[C@H](CN(C)S(=O)(=O)c2ccccc2)[C@@H](C)CN([C@@H](C)CO)C(=O)c2cc(NC(=O)Nc3ccc(F)cc3)ccc2O1 | 106* | -75 | 4 | 108* | 75 | 5 | 36*
COCC(=O)N1CCCCN2[C@H](CO)[C@H](c3ccc(C#Cc4ccccc4)cc3)[C@@H]2C1 | u | 12 | -12 | 99* | 37 | 44* | 69*
O=C(C[C@@H]1C=C[C@H](NC(=O)Nc2ccccc2)[C@@H](CO)O1)NCc1cccc(F)c1 | u | -1 | -4 | -12 | -1 | -37 | -19
Cc1ccc(S(=O)(=O)N(C)C[C@H]2Oc3cc(C#CC4CCCC4)ccc3S(=O)(=O)N([C@H](C)CO)C[C@@H]2C)cc1 | 127* | -55 | 15 | 100* | 108* | 11 | 51*
C[C@@H]1CCCCO[C@@H](CN(C)Cc2ccc(Cl)c(Cl)c2)[C@@H](C)CN([C@H](C)CO)C(=O)c2cc(NC(=O)C3CCCCC3)ccc2O1 | 107* | -38 | 6 | 107* | u | -16 | 0
C[C@@H]1CCCCO[C@H](CN(C)Cc2ccc(Cl)c(Cl)c2)[C@@H](C)CN([C@@H](C)CO)C(=O)c2cc(NC(=O)Nc3ccc(F)cc3)ccc2O1 | 101* | -80 | x | 91 | 112* | -8 | 33*
SMILES | T cruzi growth-1 | Pf Dd2 inh | C diff HTS | T cruzi growth-2 | T cruzi growth-3 | NIH3T3 tox | 3T3 cytotox 2
CC(C)CC#Cc1ccc2c(c1)O[C@H](CN(C)Cc1ccc3c(c1)OCO3)[C@@H](C)CN([C@@H](C)CO)S2(=O)=O | 65 | -63 | 23 | x | x | x | x
COc1ccc2c3c(n(C)c2c1)[C@H](CO)N(C(=O)CN1CCOCC1)CC31CN(C(C)=O)C1 | x | -1 | 3 | x | x | x | x
C[C@@H]1CN([C@@H](C)CO)C(=O)c2cc(N(C)C)ccc2O[C@@H](C)CCCCO[C@@H]1CN(C)C(=O)Cc1ccccc1 | 44 | -6 | -3 | x | x | x | x
CCCNC(=O)Nc1ccc2c(c1)OC[C@H](C)N(CC1CCCC1)C[C@H](C)[C@@H](OC)CN(C)C2=O | x | -50 | -16 | x | x | x | x
C[C@@H]1CN([C@@H](C)CO)C(=O)c2cc(NC(=O)CCCCCC(=O)Nc3ccccc3N)ccc2O[C@@H]1CN(C)C(=O)NC1CCCCC1 | -55 | -7 | -6 | x | x | x | x
C[C@H]1CN([C@@H](C)CO)C(=O)Cc2cc(N(C)C)ccc2O[C@H]1CN(C)Cc1ccc(Oc2ccccc2)cc1 | u | -10 | -13 | 106* | 114* | 19 | 106*
C[C@@H]1CCCCO[C@@H](CN(C)Cc2ccc(Cl)c(Cl)c2)[C@@H](C)CN([C@H](C)CO)C(=O)c2cc(NC(=O)c3ccncc3)ccc2O1 | 92 | -18 | 15 | x | x | x | x
C[C@@H]1CN([C@H](C)CO)S(=O)(=O)c2ccc(C3=CCCCC3)cc2O[C@H]1CN(C)Cc1ccccc1 | 119* | -53 | x | 87 | 101* | 78* | 106*
C[C@H]1CN([C@@H](C)CO)C(=O)c2cc(NC(=O)Cc3ccccc3)ccc2O[C@@H]1CN(C)C(=O)Nc1ccc(C(F)(F)F)cc1 | 7 | 2 | -7 | x | x | x | x
COc1ccc(NC(=O)Nc2ccc3c(c2)C(=O)N([C@@H](C)CO)C[C@@H](C)[C@H](CN(C)Cc2ccncc2)OCCCC[C@@H](C)O3)cc1 | 42 | 4 | 1 | x | x | x | x
CN1C(=O)c2cc(NC(=O)c3ccc(F)c(F)c3)ccc2OC[C@@H]2O[C@@H](CC(=O)N[C@@H]3CCN(Cc4ccccc4)C3)CC[C@@H]21 | 112* | x | 5 | 102* | 86 | 32 | 39*
O=C(C[C@@H]1CC[C@H]2[C@@H](COC[C@@H](O)CN2Cc2ccc3c(c2)OCO3)O1)Nc1ccc(-c2ccccc2)cc1 | 103* | 0 | 68 | 95* | 103* | -14 | 94*

Screens as filed in PubChem BioAssay.
